Screening results as filed in PubChem.
GCN5L2 inh – GCN5L2 (KAT2A) acetyltransferase inhibition | Q92830 | 390,000 compounds, 0.21% hits | GCN5L2 HAT assay, ThioGlo1 CoA-SH fluorescence | Potency, µM (highest dose often 58.9 µM), without a hit: at the highest dose activity change, negative = inhibition, actives largely listed as inhibitors
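Enzyme at 20nM final was mixed with library compounds for 15 min at room temperature. Peptide H3(1-25) at 75uM, acetyl-CoA at 70uM and ThioGlo1 at 50uM were then added. Plates were read immediately and after 20 min (Ex340nm/Em540nm).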
L3MBTL1 block – inhibitors of human L3MBTL1; Potency, µM (highest dose often 57.1 µM), without a hit: at the highest dose activity, negative = inhibition, usual class: inhibitors; AID 485360; Q9Y468; AlphaScreen L3MBTL1–H3K9me1 peptide binding; 230,000 compounds, 0.66% hits; also: nearly all actives have a fitted effect of over 60% in size
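Displacement of a biotinylated histone H3(1-15) peptide monomethylated at Lys9 (75 nM) from L3MBTL1 (50 nM) was measured by AlphaScreen after a 30 min room-temperature compound incubation; cefsulodin titration served as intraplate control.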
APE1 inh – blocks human APE1 abasic DNA cleavage | AID 2517 | 350,000 compounds, 0.35% hits | Potency, µM (top dose mostly 65.8 µM), for inactives: top-dose activity change, negative = inhibition, hits mostly inhibitors | recombinant APE1, TAMRA/BHQ-2 abasic DNA cleavage fluorescence;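 also: plate controls were vehicle for no effect and reference inhibitor for full effect; nearly all actives have a fitted effect of over 55% in size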
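Enzyme (0.75 nM final) and test compound are incubated 15 min at room temperature before adding 50 nM quenched THF abasic-site duplex. Cleavage dequenches TAMRA, followed at 525/598 nm over three reads one minute apart.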
JMJD2E inh – inhibitors of human JMJD2E histone demethylase | B2RXH2 | JMJD2E catalytic domain, FDH-coupled NADH fluorescence (FDH is formaldehyde dehydrogenase) | Potency, µM (highest dose often 57.1 µM), for inactives: top-dose activity change, negative = inhibition, usual class: inhibitors | 230,000 compounds, 1.6% hits | AID 2147; active = well fitted inhibition curve with a large enough effect, not every such curve was filed as active; inconclusive = small, poorly fitted or top-dose-only effect, or another doubt; inactive = no such curve, though single readings can be large or run the other way;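 also: 0% = wells with enzyme and -100% = buffer wells without enzyme; nearly all actives have a fitted effect of over 50% in size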
BLM helicase inh – blocks DNA unwinding by human BLM helicase; AID 2528; 350,000 compounds, 0.2% hits; P54132; recombinant BLM DNA unwinding, fluorescence dequenching; Potency, µM (titrated, usually from 56.1 µM), without a hit: at the top dose activity change, negative = inhibition, most hits filed as inhibitors;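 also: plate controls were vehicle for no effect and no enzyme for full effect; nearly all actives have a fitted effect of over 35% in size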
RECQ1 helicase – RECQ1 (human) helicase inhibition; RECQ1 DNA unwinding, red fluorescence kinetic read; Potency, µM (series often up to 57.3 µM), without a hit: at the top dose activity, negative = inhibition, hits mostly inhibitors; 240,000 compounds, 0.54% hits;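 also: plate controls were vehicle for no effect and no enzyme for full effect; nearly all actives have a fitted effect of over 30% in size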
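RECQ1T1 50 nM; forked duplex (20 bp + 30-nt ss tails) 200 nM, ATP 2 mM final; pH 8.0, 2 mM MgCl2, 2.5 ug/ml poly(dI-dC); 15 min compound preincubation; discontinuous kinetic read over 2 h at RT.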
Active calls of the source: *; i = inactive; ? = inconclusive; . = no result shown; ! = repeats disagree; [ ] = another dose, or the depositor's remark. Only a selection was taken, and hits are over-represented in it overall. Unless noted, calls follow the shape of the dose curve; as a rule, active = well fitted curve in the direction sought with a large enough effect; inconclusive = small, poorly fitted or top-dose-only effect, or another doubt; inactive = no such curve, though single readings can be large; an effect the other way counts as inactive or inconclusive. Unless noted, % is scaled to controls: 0 for no effect and ±100 for the full control effect; potency is read from the fitted curve at half-maximal effect.

SMILES	GCN5L2 inh	L3MBTL1 block	APE1 inh	JMJD2E inh	BLM helicase inh	RECQ1 helicase
CN1C(=O)C(CC(=O)O)S/C1=N\N=C\c1ccc(O)cc1O (centres undefined)	-8.6%	-10.8%	1.9%	25.1µM*	-1.5%	-4.7%
CCNc1nc(NCC)n2c(SCC(=O)Nc3ccc(OC(F)F)cc3)nnc2n1	-1.1%	?	10.6µM*	.	.	.
O=C(CCCn1c(=O)c2cccn2c2ccccc21)Nc1cc(C(F)(F)F)ccc1Cl	-1.6%	.	.	.	-6.7%	.
CCOC(=O)C1=C(CS(=O)(=O)c2ccc(F)c(C)c2)NC(=O)NC1c1ccc(O)c(O)c1 (centres undefined)	-4.4%	-7.2%	-10.4%	14.1µM*	-12.3%	-26.4%
O=C(/C=C/c1ccco1)NC(=S)Nc1ccc(N2CCCC2)cc1	2.4%	?	-8.8%	11.2µM*	-4.1%	i
CCCCCCCCCCN1CCOCCOCCN(CCCCCCCCCC)CCOCCOCC1	5.5%	.	1.5%	.	-3.3%	-5.2%
COc1cc(C=C(C(C)=O)C(C)=O)ccc1O	-11.5%	.	12.4%	-3.7%	-4.4%	i
CCOc1ccc(NC(=O)c2cc(S(=O)(=O)NC3CCCC3)ccc2F)cc1	-4.3%	.	.	.	0.0%	.
COc1ccc2c(c1)O[C@@H](c1ccc3c(c1)OCO3)[C@H](O)C2=O	.	.	24.4%	8.2%	4.1%	-0.1%
COc1cc(NCc2ccc3nc(N)nc(N)c3c2C)cc(OC)c1OC	-18.4%	.	?	.	17.8µM*!	i
Oc1c(C(Nc2ccccn2)c2ccccn2)ccc2cccnc12 (centres undefined)	-14.9%	28.2µM*	-5.0%	?	-2.0%	-3.7%
Oc1ccc2ccccc2c1N=Nc1ccccn1	-3.4%	10µM*	-0.4%	?	-2.7%	i
Oc1ccc(/C=N/NC(=S)Nc2cccnc2)c(O)c1O	-9.0%	.	0.794µM*	2.24µM*	-20.0%	3.55µM*
Cc1cc(C(=O)O)ccc1[C@H](N)C(=O)O	-2.4%	.	39.8µM*!	-2.0%	-1.9%	2.7%
O=C(/C=C/c1ccc(Br)cc1)NC(=O)c1ccccc1O	-15.5%	-24.2%	-7.7%	-22.8%	-20.7%	-1.5%
CCC(=O)NC(c1ccc(C)cc1)c1cc([N+](=O)[O-])c2cccnc2c1O (centres undefined)	0.8%	22.4µM*	-3.4%	?	-18.0%	-1.1%
CC1(C)CN(C(=S)Nc2ccc(F)cc2F)C1=O	-3.2%	.	-3.3%	.	0.0%	.
Cc1cccc(NC2=C/C(=N/S(=O)(=O)c3cccs3)c3ccccc3C2=O)c1	-6.1%	1.58µM*	30.5%	3.3%	-11.8%	i
O=[N+]([O-])c1ccc(N/N=C/c2cccc(O)c2O)c(S(=O)(=O)N2CCOCC2)c1	-6.6%	-8.6%	-6.3%	14.1µM*	-7.4%	12.6%
O=C(O)c1ccc(N2C(=O)c3cccc4cccc(c34)C2=O)cc1	-4.1%	42.6%	-1.3%	.	-0.9%	.
COC(=O)c1sccc1S(=O)(=O)N(CC(=O)NCc1ccccc1)c1ccc(C)c(C)c1	30.9%	.	.	.	-0.9%	.
Cc1nc2cnc(N3CCNCC3)nc2n(CCC#N)c1=O	28.2µM*	.	-0.2%	.	-2.9%	-5.9%
COc1ccc(NC(=S)Nc2cccc3cnccc23)cc1	0.2%	-10.4%	-2.4%	-24.1%	-14.3%	7.4%
CCc1cc(CNC(=O)c2ccc(OC3CCN(CCc4ccccc4)CC3)cc2)on1	-2.0%	.	11.9µM*	.	-5.9%	.
Cc1nn(C)cc1C(=O)NNC(=S)Nc1ccccc1	-11.1%	6.6%	3.9%	-2.1%	-3.8%	-1.6%
SMILES	GCN5L2 inh	L3MBTL1 block	APE1 inh	JMJD2E inh	BLM helicase inh	RECQ1 helicase
CC1=C/C(=C(\c2cc(C)c(O)c(Br)c2)c2ccccc2S(=O)(=O)O)C=C(Br)C1=O	-20.3%	22.4µM*	-41.1%	.	?	.
COc1cccc(/C=N/NC(=O)C[n+]2ccccc2)c1O	-3.5%	15.8µM*	-3.8%	14.1µM*	-5.1%	?
Cc1ccc(/C=[N+](\[O-])c2ccc(N(C)C)cc2)c2nsnc12	-8.1%	?	-3.7%	14.1µM*	-8.6%	-11.6%
COc1ccc(C(=O)Nc2cccc(-c3nc4cccnc4s3)c2C)c(OC)c1	-20.4%	.	.	.	-2.4%	.
Nc1cn(C2OC(CO)C(O)C2O)c(=O)[nH]c1=O (centres undefined)	-5.4%	-4.9%	18.9µM*	.	-1.1%	.
CCC1=Nc2cc(C(=O)NCCc3ccc(OC)c(OC)c3)ccc2Sc2ccccc21	-10.5%	.	.	.	-7.3%	.
Nc1ccc(O)c(-c2nc3ccccc3s2)c1	-9.7%	?	-11.5%	?	-26.2%	-5.1%
CN(C)c1cccc2c1C(=O)c1ccccc1C2=O	-2.7%	25.1µM*	-6.0%	-1.9%	-5.3%	-5.2%
C/C(=N\OCC(=O)N/N=C/c1ccccc1)c1cccs1	-4.2%[0.501 µM]	.	5.7%	1.3%	-0.5%	-5.3%
CC1=CC2=C(OC1N(C)C)c1cccc3cccc(c13)C2=O (centres undefined)	-24.3%	.	?	20µM*	-6.5%	-28.0%
CSC1=N/C(=C\c2ccc(C)o2)C(=O)S1	-5.2%	28.2µM*	3.2%	-1.2%	-4.0%	5.0%
Clc1nc(Nc2ccc(N3CCOCC3)cc2)c2ccccc2n1	1.7%	-16.0%	-0.2%	?	-13.5%	14.3%
CCC(C)C1/C=C\CCCC(=O)N1Cc1ccc(C)cc1 (centres undefined)	8.8%[88.6 µM]	.	-3.2%	.	-6.9%[75.6 µM]	-7.5%[81.1 µM]
Cc1nn(-c2ccccc2)c(NC(=O)NS(=O)(=O)c2ccc(Cl)cc2)c1C#N	-7.9%	.	0.7%	.	-2.1%	-6.1%
Cc1ccc(CNc2ccc(N3CCNCC3=O)cc2)cc1	.	.	-3.7%	.	.	.
COc1cc2c(cc1OC)C(c1ccccc1Cl)N(C)CC2 (centres undefined)	?	-2.4%[2.29 µM]	19.1%	.	-4.5%	.
Cc1ccc(NC(=O)/C(=C/c2cccs2)NC(=O)c2ccco2)cc1	-3.2%	4.4%	2.9%	5.0%	0.4%	-3.8%
CCCC(=O)NC(c1ccc(OC)c(OC)c1)c1cc(Cl)c2cccnc2c1O (centres undefined)	-0.7%	8.6%	20.3%	17.8µM*	-0.8%	i
CN(Cc1ccco1)c1ccnc(-c2ccoc2)n1	?	.	9.3%	25.1µM*	-4.8%	-11.9%
O=C1C2C3C=CC([C@@H]2C(=O)N1c1nccs1)C31CC1 (some centres undefined)	-5.6%	3.5%	-0.1%	-2.3%	0.9%	-4.6%
O=C(NC(=S)Nc1ccccc1N1CCOCC1)c1ccc([N+](=O)[O-])cc1	0.5%	-6.5%	2.8%	9.2%	1.0%	-4.5%
COc1ccc(OC)c(-c2nnc3n2N=C(c2ccc(OC)c(O[C@H]4CCOC4)c2)CS3)c1	.	.	-4.6%	.	.	.
